This note sets out measurements from PubChem BioAssay (EPA / NIEHS).

Activity calls are given as the source filed them. Rule for the calls: active = hit-call score of the fitted dose curve at least 0.9, where 1 is the maximum; inactive = score below 0.9.

The target of this experiment is Hepatocyte nuclear factor 6 (Homo sapiens) (UniProt Q9UBC0). Kind of experiment: ATG_HNF6_CIS: Attagene CIS-FACTORIAL HepG2 Assay for human Hepatocyte Nuclear Factor 6 (HNF6) (AID 2282952). As to conditions: HepG2 Attagene cis-factorial HNF6 reporter transcription; actives raise or lower the signal. Here is the method: ATG_CIS is a cell-based, multiplexed-readout assay that uses HepG2, a human liver cell line, with measurements taken at 24 hours after chemical dosing in a 24-well plate.ATG_HNF6_CIS is one of 52 assay component(s) measured or calculated from the ATG_CIS assay. It is designed to make measurements of mRNA induction, a form of inducible reporter, as detected with fluorescence intensity signals by Reverse transcription polymerase chain reaction (RT-PCR) and Capillary electrophoresis technology.Data from the assay component ATG_HNF6_CIS was analyzed into 1 assay endpoint. This assay endpoint, ATG_HNF6_CIS, was analyzed with bidirectional fitting relative to DMSO as the negative control and baseline of activity. Using a type of inducible reporter, measures of mRNA for gain or loss-of-signal activity can be used to understand the reporter gene at the transcription factor-level as they relate to the gene ONECUT1. Furthermore, this assay endpoint can be referred to as a primary readout, because this assay has produced multiple assay endpoints where this one serves a reporter gene function. To generalize the intended target to other relatable targets, this assay endpoint is annotated to the dna binding intended target family, where the subfamily is homeobox protein.
Sequence of Hepatocyte nuclear factor 6 (Homo sapiens) (Q9UBC0 whole entry, looked up): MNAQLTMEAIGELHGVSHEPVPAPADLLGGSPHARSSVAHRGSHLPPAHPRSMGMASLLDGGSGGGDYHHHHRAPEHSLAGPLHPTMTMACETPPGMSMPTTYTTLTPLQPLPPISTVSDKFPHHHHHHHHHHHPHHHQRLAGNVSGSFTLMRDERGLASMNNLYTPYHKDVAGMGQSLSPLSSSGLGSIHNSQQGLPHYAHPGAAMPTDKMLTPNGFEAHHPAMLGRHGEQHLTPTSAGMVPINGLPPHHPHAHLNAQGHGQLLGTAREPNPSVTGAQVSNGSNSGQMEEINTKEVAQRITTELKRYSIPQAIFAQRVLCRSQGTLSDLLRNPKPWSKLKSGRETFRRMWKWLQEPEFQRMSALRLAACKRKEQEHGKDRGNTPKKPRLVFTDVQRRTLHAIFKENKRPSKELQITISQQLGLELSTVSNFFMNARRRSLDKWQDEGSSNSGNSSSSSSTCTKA
Human liver HepG2 cells are transiently transfected with multiple reporter transcription units (MRTUs) in 6-well plates using FuGene 6 reagent (Roche; 3 ml FuGene/1 mg DNA). The MRTU constructs are regulated by a cis-regulating element (promoter). […] A major difference between the CIS and TRANS system is that in CIS activities of endogenous TFs are measured, whereas the TRANS assay evaluates changes in activities of exogenous, chimeric NR-Gal4 proteins. […] At the end of 24 hour incubation, total RNA was isolated using TriZol reagent (Invitrogen). The isolated RNA is then reverse-transcribed using oligo(dT) primer and Mo-MLV reverse transcriptase (Invitrogen) with DNAse I (Ambion) treatment for 30 min. The one-tenth of the produced cDNA was amplified by PCR using Taq DNA polymerase (Invitrogen) and two reporter sequence-specific primers. The PCR products were fluorescently labeled by primer extension with 6-arboxyfluorescein (6-FAM) 5'-labeled reporter sequence-specific primer (2 min at 95 C, 20 s at 68 C and 10 min at 72 C) and these products were digested with 5U of HpaI (New England Biolabs) for 2h at 37 C. The fragments were purified using Qiaquick PCR columns (Qiagen), analyzed on an ABI 3130xL genetic analyzer (Applied Biosystems) with peak positions identified by using a set of X-rhodamine (ROX)-labeled MapMarker1000 molecular weight standards (BioVentures). The raw capillary electrophoresis data was processed using Attagraph software (Attagene).
For the molecule `COc1cc2c(cc1OC)[C@@]13CCN4CC5=CCO[C@H]6CC(=O)N2[C@H]1[C@H]6[C@H]5C[C@H]43`, the call was inactive. Still for that read-out and setting: as for `COc1cc(-c2ccc(N)c(OC)c2)ccc1N`, the entry is “inactive”; as for `Clc1ccc(C2(Cn3cncn3)CC(Br)CO2)c(Cl)c1` (stereo not given), “inactive”. Turning to `COc1cccc(C=O)c1`, the outcome was inactive. On the same count and under the same terms, as for `Cn1sc(Cl)cc1=O`, the entry is “inactive”; as for `COC[C@H](C)N(C(=O)CCl)c1c(C)csc1C`, “inactive”. For `Cc1ccccc1C(=O)Nc1cccc(OC(C)C)c1`, the result was inactive. Still for that read-out and setting: in the case of `ClC1=C(Cl)[C@]2(Cl)[C@H]3[C@H]([C@H]4C=C[C@H]3C4)[C@@]1(Cl)C2(Cl)Cl` it was “inactive”.

With `Cc1cc(=O)[nH]o1`, the molecule was classed as inactive. Same read-out and setting: as for `N#CCCO`, the entry is “inactive”; as for `CC(=O)C=C(C)C`, “inactive”; as for `CC(C)c1ccc(CO)cc1`, “inactive”. Still for that read-out and setting: in the case of `COC(=O)c1sccc1S(=O)(=O)NC(=O)Nc1nc(C)nc(OC)n1` it was “inactive”. Consider `CCCCCCCCc1ccc(O)cc1`, for which the call was inactive. Still for that read-out and setting: in the case of `CCC1(c2ccc(N)cc2)CCC(=O)NC1=O` (stereo not given) it was “inactive”.

Consider `O=C(Nc1ccc2[nH]ccc2c1)c1cc2cc(F)ccc2n1Cc1cccc(F)c1`, for which the AC50 (in general, the midpoint of the concentration-response curve, whichever way the signal moves) is 18.3 µM (active). Take `N#CCc1ccc(Cl)cc1`: the molecule was called inactive. Still for that read-out and setting: as for `CCC[CH2][Sn]([Cl])([Cl])[Cl]`, the entry is “inactive”. On the same count and under the same terms, as for `ClC(Cl)=C(Cl)C(Cl)=C(Cl)Cl`, the entry is “inactive”; as for `NNC(=S)NN`, “inactive”.

For `C=CCc1ccc(OC)cc1`, the result was inactive. Regarding `C=C(C)C(=O)[O][Sn]([CH2]CCC)([CH2]CCC)[CH2]CCC`, the AC50 was 0.656 µM (active). `C=CC(=O)N(C)C`: the outcome was inactive. On the same count and under the same terms, in the case of `O=[N+]([O-])c1ccc(O)c([N+](=O)[O-])c1` it was “inactive”.

Consider `CN(C)P(=O)(N(C)C)N(C)C`, for which the molecule was called inactive. In the case of `O=C/C=C/c1ccccc1`, the outcome was inactive. The same measure, in the same setting: in the case of `COP(=O)(OC)OC` it was “inactive”; in that of `Nc1cccc2ccccc12`, “inactive”. Same read-out and setting: in the case of `O=c1[nH]c(=O)[nH]c(=O)[nH]1` it was “inactive”; in that of `N#Cc1ccccn1`, “inactive”; in that of `O=C1CCCN1`, “inactive”.

`[O-][Cl+2]([O-])O`: the result was inactive. On the same count and under the same terms, as for `CCC(=O)c1ccccc1`, the entry is “inactive”; as for `CCNc1nc(NC(C)(C)C)nc(SC)n1`, “inactive”.

In the case of `CCOP(=S)(OCC)SCSP(=S)(OCC)OCC`, the call was inactive. Same read-out and setting: as for `CCCCP(CCCC)CCCC`, the entry is “inactive”. Consider `CC12CC1(C)C(=O)N(c1cc(Cl)cc(Cl)c1)C2=O` (stereo not given), for which the outcome was inactive. The same measure, in the same setting: as for `CC(C)C1CCC(Cc2ccc(Cl)cc2)C1(O)Cn1cncn1` (stereo not given), the entry is “inactive”; as for `COc1cc(OC)nc(NC(=O)NS(=O)(=O)c2ncccc2C(=O)N(C)C)n1`, “inactive”; as for `C[C@]12CC[C@H](O)CC1=CC[C@@H]1[C@@H]2CC[C@]2(C)C(=O)CC[C@@H]12`, “inactive”.
